For 60 molecules, Potency and largest response in the series, negative = inhibition results are on record in PubChem BioAssay AID1490 (National Center for Advancing Translational Sciences (NCATS), 2009).

Several values for one entry are separate records, joined by “and”; a condition that tells them apart may be missing. Identical values can stand only once. Screen size: about 310,000 compounds; about 11,000 (3.5%) were called active. Another 4% or so got no clear call; they are omitted. The sample holds actives, similar compounds and a random draw of the others, so the mix is not that of the screen. Some compounds were tested as several samples or in several runs, with calls that do not always agree. A number with no mark means an inactive call. Calls come from the whole dose curve; as a rule, active = well fitted inhibition curve with a large enough effect; inconclusive = small, poorly fitted or top-dose-only effect, or another doubt; inactive = no such curve, though single readings can be large or run the other way.
Potency is the fitted concentration of half-maximal effect.

The target of this assay is 4'-phosphopantetheinyl transferase ffp (Bacillus subtilis) (UniProt Q9F4F7). Description: qHTS Assay for Inhibitors of Bacillus subtilis Sfp phosphopantetheinyl transferase (PPTase).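 For largest response in the series, negative = inhibition: 0% = enzyme reaction without inhibitor and -100% = no enzyme wells.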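 Note: the enzyme is Sfp with the accession as filed and its product quenches rhodamine fluorescence.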 The conditions noted are these: Biochemical Sfp PPTase activity. An excerpt:
Assay Submitter: Michael Burkart, University of California, San Diego
Screening Center PI: Austin, C.P.
Screening Center: NIH Chemical Genomics Center [NCGC]
The covalent attachment of a phosphopantetheinyl (4'-PP) arm to a variety of synthases and other proteins is a key posttranslational protein modification. The 4'-PP is installed on the proteins post-translationally from coenzyme A (CoA) on a conserved serine residue by action of phosphopantetheinyl transferase (PPTase) enzymes. Phosphopantetheinylation is essential for synthase activity, and removal of the PPTase gene precludes natural product synthesis in microorganisms, or in the case of fatty acid biosynthesis, renders the organism unviable. PPTase enzymes belong to a distinct structural superfamily. Within bacteria, these enzymes are grouped into two classes based upon primary structure, the AcpS-Type and Sfp-Type PPTases.
Sfp-type PPTases, corresponding to an activator of surfactin production in Bacillus subtilis, are responsible for modifying type I polyketide and nonribosomal peptide synthases of prokaryotes. Sfp-type PPTases are responsible for the activation of a variety of pathogen-associated virulence factors. Among these compounds are toxins such as mycolactone from Mycobacterium ulcerans, siderophores such as vibriobactin from Vibrio cholerae or mycobactin from Mycobacterium tuberculosis, as well as the mycolic acids which form the waxy cell wall of Mycobacteria. The biosyntheses of these natural products are considered attractive targets for drug design.
In search of small molecule Sfp-PPTase inhibitors, a fluorescence quenching assay was developed for detection of Bacillus subtilis Sfp-PPTase enzymatic activity in a miniaturized high-throughput format. The consensus ybbr acceptor peptide […] was N-terminally labeled with Black Hole Quencher-2 (BHQ-2) and used in combination with rhodamine-labeled coenzyme A as a co-substrate.
Inhibition of Sfp-PPTase was detected by recording the fluorescence intensity change over a 30-minute reaction period at a 525 nm excitation and 598 nm emission. Reagents were supplied by Michael Burkart and Timothy Foley, University of California at San Diego.
This BioAssay deposition is for validation of the developed Sfp-PPtase assay.
Assay Buffer: 50 mM Hepes-Na pH 7.6, 10 mM MgCl2, 0.01% Nonidet P-40, and 0.01% BSA.
3 uL of Sfp-PPTase enzyme (final concentration 15 nM) and 1 uL of substrate mixture (final concentration for rhodamine-CoA and BHQ-2-YbbR 5 uM and 12.5 uM, respectively) dispensed in columns 1, 2, 5 - 48. Columns 1 and 2 used to generate neutral control (uninhibited reaction)
Three uL of reagents, consisting of buffer (in columns 3 and 4 as negative control) and Sfp-PPTase (in columns 1, 2, 5 - 48) were dispensed into 1,536-well Greiner black solid bottom plate. Compounds (23 nL) were transferred via Kalypsys pintool equipped with 1,536-pin array. The plate was incubated for 15 min at room temperature, followed by the addition of 1 uL substrate to start the reaction. The plate was then centrifuged at 1000 rpm for 15 seconds, and the fluorescence intensity recorded on a ViewLux High-throughput CCD imager (Perkin-Elmer) using standard BODIPY optics (525 nm excitation and 598 nm emission). The plate was then incubated for 30 minutes, and a second read on the ViewLux was performed. The fluorescence intensity difference over the 30-minute period was used to calculate the respective reaction rate for each well.
Turning to `COc1c2c(cc3occ(-c4ccc5c(c4)OCO5)c(=O)c13)OC(C)(C)C=C2`, the Potency was 39.8 µM (active).
Take `O=c1cc(-c2ccc(O)cc2)oc2c([C@@H]3O[C@H](CO)[C@@H](O)[C@H](O)[C@H]3O)c(O)cc(O)c12`: the largest response in the series, negative = inhibition was -2.52%.
Turning to `C=C1CCN(C(CC(C)C)C(=O)NCc2cc(OC)c(OC)c(OC)c2)S(=O)(=O)c2ccccc21` (stereo unspecified), the largest response in the series, negative = inhibition is -15.6%.
As for `O=C(NC(=S)Nc1ccc(Cl)cc1Cl)C1CC1`, the largest response in the series, negative = inhibition is 8.51%.
For `Cc1ccc(NS(=O)(=O)c2ccc(C)c(NC(=O)COc3ccc4ccccc4c3)c2)c(C)c1`, the largest response in the series, negative = inhibition was -28.6%.
Consider `COc1cc(NC(=S)N2CCCC(C)C2)c(OC)cc1Cl` (stereo unspecified), for which the Potency was 14.1 µM (active).
Take `O/N=C(\C[n+]1ccccc1)c1ccc(Br)cc1`: the largest response in the series, negative = inhibition is -2.63%.
With `CCOc1ccc(C(=O)COC(=O)c2ccc(-n3cnnn3)cc2)cc1`, the largest response in the series, negative = inhibition was 8.76%.
Still for that read-out and setting: for `CC(=O)Nc1ccc(S(=O)(=O)NC2Cc3ccccc3C2)cc1` the value was 10.7%; for `CCOc1ccc(N2C(=O)CC(N(O)c3ccccc3)C2=O)cc1` (stereo unspecified), -14.7%; for `C/C(=N\Nc1ccc(S(N)(=O)=O)cc1[N+](=O)[O-])c1cccs1`, 0.687%.
Take `COc1ccccc1N1CCN(C(=O)CCS(=O)(=O)c2ccc3c(c2)NC(=O)C(C)S3)CC1` (stereo unspecified): the largest response in the series, negative = inhibition is 0.999%.
For `CN(Cc1ccccc1)Cc1ccccc1F`, the Potency was 50.1 µM (active).
`CC(NC(=O)CSc1nc2c(cc1C#N)CN(C)CC2)c1ccccc1` (stereo unspecified): the Potency is 56.2 µM (active).
With `COc1ccc(C(=O)Nc2cc(C)c(NC(=O)c3ccccc3OC)cn2)cc1`, the largest response in the series, negative = inhibition was -0.964%.
Take `N#CC1=C(N)Oc2[nH]c(=S)[nH]c(=O)c2C12C(=O)Nc1ccccc12` (stereo unspecified): the Potency is 39.8 µM (active).
Consider `O=C(Nc1ccccc1N1CCOCC1)c1ccc(OCc2cscn2)cc1`, for which the largest response in the series, negative = inhibition is -1.59%.
Still for that read-out and setting: the same measure for `OC(CNC1CCCC1)COc1ccc(F)cc1` (stereo unspecified): 1.37%; for `CC(=O)NCCC(=O)Nc1cc(S(=O)(=O)N2CCOCC2)ccc1N1CCOCC1`: 23.2%; for `Cc1noc(C)c1-c1ccc2ncnc(NCc3ccc4[nH]ccc4c3)c2c1`: -0.183%.
Same read-out and setting: for `CCn1c(SCC(=O)NC2CC2)nnc1-c1ccncc1` the value was 12.1%.
`CC(C)(C)NCCCOc1ccc(Cl)cc1C(C)(C)C`: the Potency is 50.1 µM (active).
Consider `CCOc1ccccc1/C=N/NC(=O)CNC(=O)COc1ccccc1`, for which the largest response in the series, negative = inhibition was 13.5%.
Consider `COc1ccccc1N1CC(C(=O)Nc2nnc(SCC(=O)NCC3CCCO3)s2)CC1=O` (stereo unspecified), for which the Potency is 50.1 µM (active).
Consider `O=C(O)C1CCCN1C1=NS(=O)(=O)c2ccccc21` (stereo unspecified), for which the largest response in the series, negative = inhibition is 13.1%.
The same measure, in the same setting: for `CCOC(=O)c1c(-c2ccccc2)csc1NC(=S)NC(=O)c1ccccc1` the value was -3.92%.
On the same count and under the same terms, the same measure for `COC(=O)c1cccc(N2C(=O)C3C4C=CC(CC4)C3C2=O)c1` (stereo unspecified): 11.5%.
Still for that read-out and setting: for `COc1cccc(S(=O)(=O)NCc2ccc(C(=O)NCc3ccccn3)cc2)c1` the value was 12.9%; for `O=C(c1cccc(F)c1)N1CCN(c2ccc([N+](=O)[O-])c3cccnc23)CC1`, 1.54%.
For the molecule `Cc1ccc(NC(=S)NC(=O)/C=C/c2ccc(Cl)cc2)cc1`, the largest response in the series, negative = inhibition was -9.72%.
Consider `O=C(c1ccc(F)cc1)N1CCCC(C(=O)N2CCCCC2)C1` (stereo unspecified), for which the largest response in the series, negative = inhibition was 1.26%.
On the same count and under the same terms, for `CCOC(OCC)OCC` the value was -10.1%.
For `COc1ccc(Cc2nc(-c3ccccn3)no2)cc1OC`, the Potency was 79.4 µM (active).
As to `CN(C)c1nc(NN)nc(Nc2ccc(F)cc2)n1`, the largest response in the series, negative = inhibition is -5.52%.
For the molecule `O=S(=O)(Nc1ccccc1)c1ccc(NS(=O)(=O)c2cccs2)cc1`, the largest response in the series, negative = inhibition is 16.9%.
On the same count and under the same terms, for `Cc1cccc(NC(=O)NC(=S)NC(=O)c2ccccc2)c1` the value was 18.4%; for `COc1ccc(CNC(=O)c2ccc3oc(C(C)C)nc3c2)cc1`, 2.49%; for `Cc1c(C(=O)N(C)CCc2cnn(C)c2)oc2c(F)cccc12`, 4.37%.
For the molecule `Cc1cc(Cl)nc(NC(=O)Nc2cccc(Cl)c2)n1`, the largest response in the series, negative = inhibition was -3.29%.
On to `S=C(NCc1ccco1)Nc1ccc2c(c1)OCCO2`, for which the Potency is 28.2 µM (active).
`COc1ccc(NS(=O)(=O)c2cccc3nsnc23)cc1Cl`: the largest response in the series, negative = inhibition is 13.3%.
On the same count and under the same terms, the same measure for `CCCCC(c1nnnn1CS(=O)(=O)c1ccc(C)cc1)N1CCC(C(N)=O)CC1` (stereo unspecified): 13.9%; for `O=C(CCCC(=O)N1CCN(c2cccc(Cl)c2)CC1)c1ccccc1`: -3.1%.
Turning to `c1ccc(-c2nc(NCc3ccco3)c3ccccc3n2)cc1`, the Potency is 11.2 µM (active).
With `CC(=O)N(CCCN(C)C)c1nc2ccc(C)cc2s1`, the largest response in the series, negative = inhibition was 15.8%.
The same measure, in the same setting: for `CCCCC[C@H](O)/C=C/[C@@H]1[C@@H](CC(=O)CCC(=O)O)[C@@H](O)C[C@H]1O` the value was -8.37%; for `CCc1[nH]nc(C(=O)N2CCCC(CO)(Cc3ccc(F)cc3F)C2)c1C` (stereo unspecified), 4.7%.
On the same count and under the same terms, for `O=C(c1ccncc1)c1ccc([N+](=O)[O-])cc1` the value was 13.2%; for `CC(=O)NS(=O)(=O)c1ccc(N/C(N)=N/c2nc(C)cc(C)n2)cc1`, 6.28%.
For `COc1ccccc1OCCNCC(O)COc1cccc2[nH]c3ccccc3c12` (stereo unspecified), the Potency is 50.1 µM (active); the largest response in the series, negative = inhibition is -10.5% and 8.7% and -18.4%.
Regarding `CSc1nc(C)cc(SC(C(C)=O)C(=O)Nc2ccccc2)n1` (stereo unspecified), the Potency was 50.1 µM (active).
`Cc1cccc(CNc2ccnc(-c3cccnc3)n2)c1`: the Potency is 79.4 µM (active).
For the molecule `O=C(NC(c1ccccc1)c1ccccc1)N1CCN(CCO)CC1`, the largest response in the series, negative = inhibition is 5.46%.
As for `CN(C(=O)c1cccc([N+](=O)[O-])c1)c1ccccc1C(=O)NCc1ccccc1`, the largest response in the series, negative = inhibition was 15.3%.
As for `COc1cc(OC)c2c(C)cc(=O)oc2c1C(CCN1CCCCC1)c1ccc(N(C)C)cc1` (stereo unspecified), the largest response in the series, negative = inhibition is -9.21%.
With `Cn1cc(-c2nc3cnc(N4CCNCC4)nc3n(CCC#N)c2=O)c2ccccc21`, the largest response in the series, negative = inhibition was -19.5%.
For `Cc1cc(C(=O)Nc2c(C)nn(Cc3ccccc3)c2C)on1`, the largest response in the series, negative = inhibition is 18.5%.
On the same count and under the same terms, the same measure for `COCc1c(C(=O)N/N=C/C2CC=CCC2)nnn1-c1nonc1N` (stereo unspecified): -0.608%; for `CN(CCC1CCOCC1)C(=O)CC1C(=O)NCCN1Cc1cccc(F)c1` (stereo unspecified): 18.8%.
As for `NC(=O)C1CCCN(CC(=O)N2CCN(c3ccccc3)CC2)C1` (stereo unspecified), the largest response in the series, negative = inhibition was 19%.
